Beta cell apopt: inhibitors of cytokine-induced beta cell apoptosis, primary screen, luminescence; INS-1E cytokine-induced death, ATP luminescence, 48 h; percent of positive-control rescue, neutral wells zero; protection from apoptosis, % (no concentration beside the values); actives 0.8% (n = 300,000); AID 435005, 2010;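 active means Every replicate reaches about 75%, or at least half do and their mean reaches it too, limit read from the data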;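 further: 0% = cytokine-treated negative control wells and 100% = positive control rescue; higher means more ATP so stronger rescue from cytokine killing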
SKKanGAS inh: S. pyogenes SKKanGAS growth inhibitors in kanamycin, primary screen, streptokinase expression inhibitor project, SKKanGAS strain, BacTiter-Glo luminescence | AID 1662, 2009 | actives 1.3% (n = 300,000) | 6 h | inhibition, % at 7.5 µM;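 active means mean replicate score, as percent of positive control median, at least 50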;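 further: strain carries kanamycin resistance gene driven by streptokinase promoter and grows in 40 µg/ml kanamycin; loss of luminescence reflects streptokinase promoter inhibition or plain growth inhibition; 0% = median of DMSO wells and 100% = positive control at its reference dose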
PP5 inh: PP5 phosphatase inhibitors, primary screen, biochemical, fluorescence; Serine/threonine-protein phosphatase 5 (Homo sapiens), P53041; purified PP5c, OMFP substrate fluorescence; inhibition, % at 6.7 µM; actives 0.18% (n = 320,000); AID 1987, 2009;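 active means inhibition above the campaign's mean inhibition across all tested compounds plus 3 SD, cut at about 9.5% in these data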;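 further: 0% = DMSO only and 100% = 100 µM cantharidin control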
Target sequence (P53041 whole entry, looked up): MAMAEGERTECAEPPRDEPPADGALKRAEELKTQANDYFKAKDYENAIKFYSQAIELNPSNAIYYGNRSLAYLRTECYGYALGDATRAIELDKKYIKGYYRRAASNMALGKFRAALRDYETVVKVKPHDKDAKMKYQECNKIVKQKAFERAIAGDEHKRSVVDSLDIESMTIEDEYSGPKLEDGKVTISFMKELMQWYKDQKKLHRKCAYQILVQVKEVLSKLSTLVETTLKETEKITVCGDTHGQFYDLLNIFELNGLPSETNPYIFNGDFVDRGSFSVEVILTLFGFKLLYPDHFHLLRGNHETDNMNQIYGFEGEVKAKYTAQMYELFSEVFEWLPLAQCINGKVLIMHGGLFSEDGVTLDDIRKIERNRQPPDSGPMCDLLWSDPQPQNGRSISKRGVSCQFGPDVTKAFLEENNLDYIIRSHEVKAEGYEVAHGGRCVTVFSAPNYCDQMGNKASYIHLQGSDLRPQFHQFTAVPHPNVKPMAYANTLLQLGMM
CSC inhib: cancer stem cell viability inhibitors, primary screen, luminescence | cancer stem cell-like cells viability | inhibition, % at 7.5 µM | actives 1.1% (n = 300,000); in the data active means inhibition above about 75%; tested in HMLE shEcad cells
PP1 inh: PP1-alpha phosphatase inhibitors, primary screen, counter-screen for PP5 inhibitor project, biochemical, fluorescence, OMFP substrate, single point | inhibition, % at 6.7 µM | purified PP1alpha | actives 0.9% (n = 320,000) | AID 2235, 2010 | Serine/threonine-protein phosphatase PP1-alpha catalytic subunit (Homo sapiens), P62136;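 active means inhibition above the mean inhibition of all tested compounds plus 3 SD, computed separately for each screening campaign, cut at about 15% in these data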
* marks the source's active call; other numbers are inactive results. Most compounds without a hit are left out; they make up all but 3.1% or so of the library.

What do the screens show for `COc1ccccc1C1/C(=C(\O)c2ccc3c(c2)OCCO3)C(=O)C(=O)N1Cc1cccnc1` (stereo not given)?
Beta cell apopt: 1; SKKanGAS inh: -3; PP5 inh: -1; CSC inhib: -2; PP1 inh: 2

Results for NS(=O)(=O)c1ccc(CCNC(=O)Cc2ccc(Cl)cc2)cc1 ?
Beta cell apopt: 2; SKKanGAS inh: 5; PP5 inh: 5; CSC inhib: 18; PP1 inh: -3

What do the screens show for `COc1ccccc1NC(=O)N1CCCC1C(=O)NCCc1ccccc1` (stereo not given)?
Beta cell apopt: 0; SKKanGAS inh: -2; PP5 inh: 1; CSC inhib: -15; PP1 inh: 1

Results for CC1CCN(C(=O)CNC(=O)CNS(=O)(=O)c2ccccc2)CC1 ?
Beta cell apopt: -3; SKKanGAS inh: 1; PP5 inh: 1; CSC inhib: -15; PP1 inh: -2

What do the screens show for `COc1ccc(NC(=S)NN(C)C(=S)Nc2ccc(OC)cc2)cc1`?
Beta cell apopt: 2; SKKanGAS inh: -1; PP5 inh: 0; CSC inhib: 123*; PP1 inh: -1

What do the screens show for `Cc1cc(OCC(=O)NNC(=S)NC(=O)c2cccs2)ccc1Cl`?
Beta cell apopt: 4; CSC inhib: 3

Results for CCSc1nnc(NC(=O)C2CC=CCC2C(=O)O)s1 (stereo not given) ?
Beta cell apopt: -1; SKKanGAS inh: -3; PP5 inh: -2; CSC inhib: -5; PP1 inh: 16*

How did CC1=NN(/C(=N\c2nnc(C)s2)Nc2ccc(C(C)(C)C)cc2)[C@H](c2ccc(C)cc2)S1 do in these assays?
Beta cell apopt: 12; SKKanGAS inh: 58*; PP5 inh: 4; CSC inhib: 52; PP1 inh: 9

Results for N=C1SC(c2ccccc2)C(=O)N1c1ncc(Cc2ccccc2)s1 (stereo not given) ?
Beta cell apopt: 12; SKKanGAS inh: 97*; PP5 inh: -1; CSC inhib: 65; PP1 inh: 6

What do the screens show for `CCc1cccc(NS(=O)(=O)c2c(C)nc3scc(C)n3c2=O)c1`?
Beta cell apopt: -2; SKKanGAS inh: 3; PP5 inh: 1; PP1 inh: 6

How did COC(=O)CCC(=O)OC1(C)C(=O)C=C2C=C(C3CC3)N(CC(C)C)C=C2C1=O (stereo not given) do in these assays?
SKKanGAS inh: -1

How did O=C(Cc1cccs1)N/N=C/c1ccco1 do in these assays?
Beta cell apopt: 1; SKKanGAS inh: 77*; PP5 inh: 0; CSC inhib: -7; PP1 inh: -4

What do the screens show for `COc1cccc(NC(=O)NC(C)C2CC3CCC2C3)c1` (stereo not given)?
Beta cell apopt: 3; SKKanGAS inh: -16; PP5 inh: -1; CSC inhib: -13; PP1 inh: 1

Results for CCOC(=O)Nc1nc(-c2ccccc2)c(C(=O)c2ccc(Cl)cc2)s1 ?
Beta cell apopt: 19; SKKanGAS inh: 36; PP5 inh: 3; CSC inhib: 81*; PP1 inh: 2

Results for Cc1ccc(-c2csc3ncn(CC#N)c(=O)c23)cc1C ?
Beta cell apopt: -2; SKKanGAS inh: 52*; PP5 inh: 3; CSC inhib: 6; PP1 inh: 1

What do the screens show for `CC(C)c1ccc(OC(=O)c2ccc3c(=O)n4c(nc3c2)CCC4)cc1`?
SKKanGAS inh: 80*; PP5 inh: 2; CSC inhib: -6; PP1 inh: 5

Results for CN(C)c1cccc(C(=O)NCC(c2ccco2)N(C)C)c1 (stereo not given) ?
Beta cell apopt: -5; SKKanGAS inh: -2; PP5 inh: 1; PP1 inh: 1

How did C(=N\Nc1nc(N2CCCCCC2)nc(N2CCCCCC2)n1)/c1ccccc1 do in these assays?
Beta cell apopt: 10; SKKanGAS inh: 69*; PP5 inh: 3; PP1 inh: -1

How did COCc1nnc(NC(=O)C2CCN(C(=O)c3ccco3)CC2)s1 do in these assays?
Beta cell apopt: -1; SKKanGAS inh: -2; PP5 inh: 5; CSC inhib: -6; PP1 inh: -1

What do the screens show for `CCCCn1c(N)c(N(CCC(C)C)C(=O)COC(=O)/C=C/c2ccc(F)cc2)c(=O)[nH]c1=O`?
Beta cell apopt: -6; CSC inhib: -7

Results for CC(C)(C)c1ccc(C(=O)NCCCN2CCN(CCCNC(=O)c3ccc(C(C)(C)C)cc3)CC2)cc1 ?
SKKanGAS inh: 8; PP5 inh: 4; CSC inhib: 102*; PP1 inh: 0

How did Cc1cc(N/N=C/c2ccc(O)cc2O)nc(-c2ccccc2O)n1 do in these assays?
Beta cell apopt: 76*; SKKanGAS inh: 14; PP5 inh: -1; CSC inhib: 99*; PP1 inh: 0

Results for CC1CCCCC1NC(=O)CCn1ccc2cc(S(=O)(=O)N3CCCC3)ccc21 (stereo not given) ?
SKKanGAS inh: 50*; PP5 inh: 3; CSC inhib: -1; PP1 inh: -3

How did [N-]=[N+]=CC(=O)C(c1ccccc1)(c1ccccc1)c1ccccc1 do in these assays?
SKKanGAS inh: -9; PP5 inh: -1; CSC inhib: -4; PP1 inh: 0

What do the screens show for `Cc1cc(N2CCN(C)CC2)ccc1NC(=O)c1c2c(nc3ccccc13)CCN(Cc1ccccc1)C2`?
Beta cell apopt: 99*; SKKanGAS inh: -26; PP5 inh: -1; CSC inhib: -14; PP1 inh: -3

What do the screens show for `Cc1ncsc1C(=O)Nc1cccc(C(F)(F)F)c1`?
Beta cell apopt: 2; SKKanGAS inh: 4; PP5 inh: -3; CSC inhib: -10; PP1 inh: -5

How did Cn1c(=O)c2c(SCCN3CCOCC3)nc(C3CCCC3)nc2n(C)c1=O do in these assays?
Beta cell apopt: 10; SKKanGAS inh: -7; PP5 inh: 0; CSC inhib: -15; PP1 inh: -6

What do the screens show for `C/C(=N\NC(=S)Nc1cccc(C)c1)c1cc2ccccc2o1`?
Beta cell apopt: 17; SKKanGAS inh: 67*; PP5 inh: 3; CSC inhib: 14; PP1 inh: 2

Results for CCCC(=O)N(CCN(C(=O)CCC)c1ccccc1)c1ccccc1 ?
Beta cell apopt: 79*; SKKanGAS inh: 4; PP5 inh: -1; CSC inhib: -18; PP1 inh: -5

How did CCc1ccc(CCC(=O)Nc2ccc(Cl)cc2)o1 do in these assays?
Beta cell apopt: -1; SKKanGAS inh: -3; PP5 inh: 3; CSC inhib: 7; PP1 inh: 2

Assay outcomes as filed in PubChem BioAssay.
